# Bioassay records: PubChem, National Center for Advancing Translational Sciences (NCATS)
# HT1080-NT tox: qHTS for induction of synthetic lethality in tumor cells producing 2HG: qHTS for the HT-1080-NT fibrosarcoma cell line; HT-1080-NT fibrosarcoma viability, CellTiter-Glo ATP luminescence, 48 h; Potency, µM (highest dose often 46.1 µM), for the others: at the highest dose activity, negative = less viability, actives largely listed as cytotoxic; 360,000 compounds, 1.6% hits; AID 686970, 2013;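 further: NT is the 2HG producing partner of a matched IDH1 knockdown line; potency means the concentration at half of the fitted maximal effect; 0% = DMSO-treated cells and -100% = media-only wells without cells; nearly all actives have a fitted effect of over 55% in size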
#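 Viability by CellTiter-Glo luminescence after 48 h compound exposure at 37C of HT-1080-NT cells (750/well, RPMI, 5% FBS). % activity scaled between DMSO wells and medium-only wells, then curve-fitted and categorized by curve class.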
# DT40 TDP1 CPT: qHTS for Inhibitors of human tyrosyl-DNA phosphodiesterase 1 (TDP1): qHTS in cells in presence of CPT; chicken DT40 Tdp1-/-;hTDP1 cells + 20 nM CPT, ATP luminescence, 48 h; Potency, µM (doses to about 46.2 µM), without a hit: at the highest dose activity change, negative = growth inhibition, actives largely listed as inhibitors; 420,000 compounds, 12% hits; AID 686979, 2013; further: potency means the concentration at half of the fitted maximal effect; nearly all actives have a fitted effect of over 55% in size
#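 Chicken DT40 Tdp1-/- cells complemented with human TDP1, 400 cells/well, exposed to compounds plus 20 nM camptothecin for at least 48 h at 37 C; viability read as ATP content by CellTiter-Glo luminescence.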
# HT1080 IDH1KD tx: qHTS for induction of synthetic lethality in tumor cells producing 2HG: qHTS for the HT-1080-IDH1KD cell line; HT-1080 IDH1 knockdown viability, ATP luminescence, 48 h; Potency, µM (titrated, usually from 46.1 µM), for inactives: top-dose activity, negative = toxicity, most hits filed as cytotoxic; 360,000 compounds, 2% hits;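 further: potency means the concentration at half of the fitted maximal effect; 0% = DMSO wells and -100% = cell-free medium wells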
#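 HT-1080-IDH1KD cells (IDH1 knocked down), 750/well in RPMI with 5% FBS, treated with compound 48 h at 37 degrees C. Viability by CellTiter-Glo luminescence, normalised to DMSO and no-cell wells; concentration-response curves classed.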
# TDP1 cell noCPT: qHTS for Inhibitors of human tyrosyl-DNA phosphodiesterase 1 (TDP1): qHTS in cells in absence of CPT. Potency, µM (titrated, usually from 46.2 µM), for the others: at the top dose activity change, negative = growth inhibition, usual class: inhibitors. DT40 Tdp1-/- hTDP1 cells, no CPT, ATP luminescence, 48 h. 420,000 compounds, 15% hits; further: potency means the concentration at half of the fitted maximal effect; nearly all actives have a fitted effect of over 55% in size
#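 Chicken DT40 Tdp1-/- cells complemented with human TDP1, screened without camptothecin (DMSO vehicle only), 400 cells/well. Compounds pin-transferred, cells incubated at 37 °C for at least 48 hr. Growth read as ATP-dependent luminescence (CellTiter-Glo, 30 min at RT).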
# IL-1B inflam inh: qHTS for Inhibitors of Inflammasome Signaling: IL-1-beta AlphaLISA Primary Screen; THP-1 LPS/ATP IL-1B secretion, AlphaLISA, 16 h; stronger effect = lower value; activity change, % at 57.5 µM; 360,000 compounds, 4.7% hits; AID 743279, 2014; in the data active means activity change below about -50%; inconclusive means mostly about -30% to -49%
#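 Secreted IL-1B measured by AlphaLISA bead assay after 16 h compound exposure of THP-1 cells; compounds (final up to 57.5 uM) added 1 h before LPS (250 ng/mL) and ATP (1.25 mM) stimulation; lower signal means less secretion.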
# Starred values were filed as active, the others as inactive; u = inconclusive; x = no result shown; [ ] = dose if it differs, or a comment. Compounds with a hit are over-represented: about 19% of the library has one in this group of screens. Unless noted, the call rests on the fitted dose curve; in most records, active means well fitted curve in the direction sought with a large enough effect; inconclusive means small, poorly fitted or top-dose-only effect, or another doubt; inactive means no such curve, though single readings can be large; an effect the other way counts as inactive or inconclusive. Unless noted, on the % scale 0 is the no-effect control and ±100 the full control effect.
SMILES,HT1080-NT tox,DT40 TDP1 CPT,HT1080 IDH1KD tx,TDP1 cell noCPT,IL-1B inflam inh
CC(=O)N1c2ccc(S(=O)(=O)N(C)c3cc(C)ccc3C)cc2CC1C (centres undefined),1%,u,6%,23µM*,39
Cc1ncc(CO)c(/C=N/NC(=S)Nc2ccc(Cl)c(Cl)c2)c1O,-13%,16µM*,-28%,13µM*,29
CC(C)(C)NC(=S)N1CCC(C(=O)c2ccc(F)cc2)CC1,-1%,0%,4%,6%,38
Cc1nnc(-c2cccc(Br)c2)c2cn(-c3ccc(Br)cc3)nc12,-12%,u,-27%,15µM*,43
CN1CCN(c2ccc(NC(=O)COc3ccccc3Cl)cc2)CC1,2%,16µM*,-3%,16µM*,u
CCC(NC(=O)c1cc(COc2cc(C)c(Cl)c(C)c2)on1)c1ccncc1 (centres undefined),-15%,u,-3%,21µM*,-18
Cc1n[nH]c(C)c1Cc1c(F)cccc1Cl,-4%,u,-1%,u,-2
Cc1ccc2cccc(OCC(=O)Nc3cccc(S(=O)(=O)N4CCCC4)c3)c2n1,-26%,21µM*,-23%,16µM*,-71*
Cc1nn(-c2ccccc2)c(-n2cccc2)c1C(=O)NCCc1ccc(Cl)cc1,x,21µM*,x,u,x
CC(C)c1ccc(NC(=S)Nc2ccc(OC(F)(F)F)cc2)cc1,0%,18µM*,8%,23µM*,-7
COc1ccc(-n2c(N)c(Br)c(=O)[nH]c2=O)cc1,3%,2%,7%,-2%,15
Cc1ccc2c(c1)N(CC(=O)N1CCCC1)C(=O)C(C)O2 (centres undefined),0%,6%,1%,14%,14
COc1cccc(N2CC(NC(=O)c3cccc(OC)c3OC)CC2=O)c1 (centres undefined),x,2%,x,-4%,x
CCN(CC)S(=O)(=O)c1ccc2c(c1)N(CC(=O)Nc1c(C)cccc1C)C(=O)CO2,x,2%,x,-3%,x
c1ccc(CSc2nc3ncccc3[nH]2)cc1,x,-8%,x,u,x
CSCCC(NC(=O)c1ccc([N+](=O)[O-])cc1Cl)C(=O)OC(C)C(=O)NCc1ccco1 (centres undefined),7%,-30%,6%,0%,6
CC1CC(C)CN(C(=O)CCC(=O)Nc2nnc(C3CCCCC3)s2)C1 (centres undefined),u,u,9%,u,9
Cc1cccc(-n2ncc3c2CCCC3NC(=O)Cn2cccn2)c1C (centres undefined),-9%,u,-6%,-29%,-11
CN1CCN(Cc2cccc(Oc3ccccc3)c2)CC1,12%,-14%,0%[9.24 µM],u,-53*
Clc1ccc2ncc(-c3nnnn3-c3ccccc3)c(-c3ccccc3)c2c1,21µM*,u,u,u,5
O=C(Cc1cccc(NC(=O)C2CCN(C(=O)CCc3ccccc3)CC2)c1)Nc1cccc(C(=O)N2CCOCC2)c1,0%,15µM*,-1%,15µM*,0
Cc1ccc(C)n1-c1ccc(-c2ccnc(N)n2)cc1,-5%,-30%,-1%,u,-83*
CCCc1cc(=O)[nH]c(SCC(=O)N2N=C(c3ccc(Cl)cc3)CC2c2ccco2)n1 (centres undefined),2%,u,-5%,u,u
Cn1c(-c2ccc(Br)cc2)cnc1NCc1ccc(C#N)cc1,-12%,u,-3%,u,-28
COc1ccc2c(c1)-c1nc(-n3ncc(C(=O)NCc4cccnc4)c3C3CC3)ncc1CC2,x,-6%[9.04 µM],x,23µM*,x
CC#CCN1c2ccccc2[C@]23C[C@@H](C(=O)OC)N(C(=O)NC4CCCCC4)C2=NC(C(=O)OC)=C(C(=O)OC)[C@H]13,1%,-25%,4%,-23%,-13
CCN(CC)S(=O)(=O)c1ccc(-n2cnc3cc(C)c(C)cc32)nc1,-11%,u,-1%,u,0
CCCn1c(N)c(C(=O)CSc2nc(C)cs2)c(=O)n(C)c1=O,-9%,u,-13%,12µM*,9
